Experimental findings from PubChem BioAssay are described below.

Activity calls are given as the source filed them. Unless noted, how the calls were made is not given here.

Experiment [1] in a line: HepG2 liver cancer cell viability effects, profiling panel, resazurin fluorescence, 24 h, PK04 Diversity Set (AID 1172). Further: test concentration not given here. The conditions noted are these: higher = more signal. On the technique in general: Resazurin is reduced to fluorescent resorufin, in cell work by metabolically active cells.
Experiment [2] can be described thus: basal S. cerevisiae growth modulation, no modifier, primary screen, OD600, strain BY4716, 24 h, basal condition (AID 1173). The settings on record: OD600, 24 h, higher = more signal, called active from +8 up or from −8 down.
The nature of experiment [3]: MM1S myeloma cell viability, profiling panel, resazurin fluorescence, basal, 24 h, PK04 Diversity Set (AID 1174).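 Further: MM1S multiple myeloma cell line; test concentration not given here.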 The settings on record: higher = more signal, called active from +8 up or from −8 down.
The target in experiment [4] is Dihydroorotate dehydrogenase (quinone), mitochondrial (Plasmodium falciparum (isolate 3D7)) (UniProt Q08210). The experiment can be described thus: PfDHODH enzyme inhibitors, primary screen, biochemical, C-terminal His tag, absorbance 600 nm (AID 1175).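 Further: recombinant parasite enzyme with a five histidine tag at its C terminus; test concentration not given here.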 The conditions noted are these: DCIP absorbance 600 nm, higher = more signal, called active from +8 up or from −8 down.

The nature of experiment [5]: P. aeruginosa biofilm formation inhibitors, primary screen, strain PAO1, LB-PBS medium, absorbance 600 nm (AID 1176). Further: test concentration not given here. The conditions noted are these: P. aeruginosa PAO1 growth/biofilm, A600, 12 h; higher = more signal.
The nature of experiment [6]: S. cerevisiae RM11-1a growth modifiers, primary screen, strain RM11-1a, OD600, basal, 24 h (AID 1177).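 Further: cultures grown under basal conditions with no added stressor; test concentration not given here.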 The settings on record: OD600, 24 h, higher = more signal, called active from +8 up or from −8 down.
Experiment [7] can be described thus: E. coli acrAB mutant growth effects, primary screen, E. coli filamentation inducers, strain DRC39, OD650, 24 h (AID 1178).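 Further: growth measured as culture turbidity by optical density at 650 nm; test concentration not given here.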 The conditions noted are these: higher = more signal, called active from +8 up or from −8 down.
Experiment [8] in a line: E. coli acrAB mutant growth effects, primary screen, E. coli filamentation inducers, strain DRC39, OD650, 48 h (AID 1179).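 Further: screen aims at cell division blockers that make cells filament.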 The conditions noted are these: E. coli DRC39 delta-acrAB growth, higher = more signal, called active from +8 up or from −8 down.
A short description of experiment [9]: RPMI8226 myeloma cell viability, profiling panel, resazurin fluorescence, basal, 24 h, PK04 Diversity Set (AID 1180).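 Further: RPMI8826 multiple myeloma cell line at 5000 cells per well; test concentration not given here.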 The conditions noted are these: higher = more signal.
For experiment [10], the target named is E3 ubiquitin-protein ligase XIAP (Homo sapiens) (UniProt P98170). The experiment can be described thus: XIAP binders, primary screen, biophysical, small-molecule microarray, fluorescence 635 nm (AID 1181).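 Further: score merges 667 nm emission and signal to noise over triplicate slides.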 The settings on record: small-molecule microarray binding, higher = more signal.
Sequence of E3 ubiquitin-protein ligase XIAP (Homo sapiens) (P98170 whole entry, looked up): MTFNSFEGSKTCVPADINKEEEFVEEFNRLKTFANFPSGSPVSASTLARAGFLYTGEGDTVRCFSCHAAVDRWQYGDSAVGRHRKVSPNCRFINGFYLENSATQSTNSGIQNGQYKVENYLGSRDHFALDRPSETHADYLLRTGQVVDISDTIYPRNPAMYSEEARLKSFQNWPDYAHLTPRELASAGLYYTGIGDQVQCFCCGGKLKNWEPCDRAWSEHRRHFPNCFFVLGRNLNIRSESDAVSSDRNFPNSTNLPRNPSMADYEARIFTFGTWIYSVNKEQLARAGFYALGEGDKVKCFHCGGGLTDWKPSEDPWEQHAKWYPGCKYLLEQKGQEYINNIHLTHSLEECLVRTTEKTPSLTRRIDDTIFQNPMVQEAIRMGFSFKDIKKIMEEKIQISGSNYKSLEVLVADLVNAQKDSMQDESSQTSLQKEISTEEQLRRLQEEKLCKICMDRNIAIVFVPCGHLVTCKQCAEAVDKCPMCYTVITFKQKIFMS

Sequence of Dihydroorotate dehydrogenase (quinone), mitochondrial (Plasmodium falciparum (isolate 3D7)) (Q08210 whole entry, looked up): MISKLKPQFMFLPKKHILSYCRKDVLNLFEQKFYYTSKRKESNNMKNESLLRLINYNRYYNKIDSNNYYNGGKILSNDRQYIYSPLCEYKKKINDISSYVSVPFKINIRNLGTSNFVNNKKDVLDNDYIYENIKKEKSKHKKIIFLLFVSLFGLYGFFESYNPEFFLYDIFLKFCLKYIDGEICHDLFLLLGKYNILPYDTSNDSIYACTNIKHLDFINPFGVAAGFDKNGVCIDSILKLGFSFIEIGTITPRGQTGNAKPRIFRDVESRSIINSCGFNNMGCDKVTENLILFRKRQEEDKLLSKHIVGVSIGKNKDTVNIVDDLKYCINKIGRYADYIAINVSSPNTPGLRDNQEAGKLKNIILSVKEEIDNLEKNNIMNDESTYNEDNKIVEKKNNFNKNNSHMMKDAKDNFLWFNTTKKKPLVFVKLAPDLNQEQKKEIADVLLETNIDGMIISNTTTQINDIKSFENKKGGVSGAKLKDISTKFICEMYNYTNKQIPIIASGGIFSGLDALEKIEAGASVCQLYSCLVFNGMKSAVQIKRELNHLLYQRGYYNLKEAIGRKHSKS

As to `CC(C)CON=C1C[C@@H](O)[C@@H](O)[C@@H]2[C@@H]3C(=O)N(Cc4ccccc4)C(=O)[C@@H]3CC[C@@H]12`, the z-score in [1] was 0.854; in experiment [2], -0.608 (inactive); in experiment [3], 0.334 (inactive); in [5], -0.495 (inactive); in experiment [6], 0.407 (inactive); in experiment [7] it was 0.426 (inactive). The z-score in experiment [8] was 0.918 (inactive); in experiment [9] it was 0.731. Moreover, the composite z-score in [4] was -0.282 (inactive); in experiment [10], -0.242.

Take `COc1ccc([Si](C)(C)[C@@H]2[C@@H](CCO)O[C@]3(C(=O)N(Cc4ccc(NC(C)=O)cc4)c4ccccc43)[C@H]2C)cc1`: the z-score in experiment [1] is -2.52; in experiment [2] it was 1.6 (inactive); in experiment [3] it was -5.15 (inactive); in [5], -0.094 (inactive); in experiment [6], 3.91 (inactive); in [7], -0.486 (inactive). The values for the z-score in experiment [8] and in experiment [9] were -0.937 (inactive) and -5.29, respectively. Also, the composite z-score in [4] was -1.34 (inactive); in experiment [10], 0.0291.

Consider `CO[C@H]1O[C@H](CO)[C@@H](OC(=O)Nc2ccc3c(c2)OCO3)[C@H](OC(=O)Nc2ccccc2-c2ccccc2)[C@@H]1OC(=O)Nc1ccccc1-c1ccccc1`, for which the z-score was -0.659 in experiment [1]; 1.42 (inactive) in experiment [2]; -0.443 (inactive) in [3]; 1.14 (inactive) in experiment [5]; 2.33 (inactive) in experiment [6]; -0.243 (inactive) in [7]. Further, the z-score in experiment [8] was -0.0545 (inactive); in experiment [9], -0.427. Further, the composite z-score in [4] was 0.237 (inactive); in [10] it was 0.28.

For the molecule `O=C1O[C@@H](c2ccccc2)[C@@H](c2ccccc2)N2[C@@H](c3ccc(O)cc3)[C@]3(C(=O)Nc4ccccc43)[C@@H](C(=O)O)[C@H]12`, the z-score was -0.253 in experiment [1]; -0.922 (inactive) in experiment [2]; -0.14 (inactive) in experiment [3]; 0.697 (inactive) in [5]; -0.472 (inactive) in [6]; -0.0134 (inactive) in experiment [7]. Moreover, the z-score is -0.831 (inactive) in [8] and 0.393 in [9]. The composite z-score is -1.42 (inactive) in [4] and 0.125 in experiment [10].

For the molecule `CN1C(=O)C2C(C1=O)C1C=C(CCCO)C2C(c2ccc(CN3CCCC3)cc2)N1C` (stereo not given), the z-score in [1] was -1.03; in experiment [2], 1.04 (inactive); in experiment [3] it was -1.78 (inactive); in [5], -1.02 (inactive); in [6], 0.626 (inactive); in experiment [7], -0.815 (inactive). Also, the z-score in [8] was -0.296 (inactive); in [9], -0.802. Besides, the results for the composite z-score in experiment [4] and in experiment [10] were -3.89 (inactive) and 0.182, respectively.

On to `C#C[C@@H]1Oc2ccccc2S(=O)(=O)N2CCC[C@H]12`, for which the z-score is -0.768 in [1]; -2.6 (inactive) in experiment [2]; -0.46 (inactive) in experiment [3]; 0.0359 (inactive) in experiment [5]; 0.494 (inactive) in experiment [6]; -0.689 (inactive) in [7]. Moreover, the figures for the z-score in [8] and in [9] were -0.816 (inactive) and -0.776, respectively. The composite z-score in experiment [4] is 0.515 (inactive); in [10] it was -0.38.

For the molecule `CCOC(=O)[C@H](CC(C)C)NC(=O)CCC1CC(OC(=O)NCc2cccc3ccccc23)CC2(CCCC(COC(=O)NCCN3CCOCC3)O2)O1` (stereo not given in full), the z-score is 1.29 in experiment [1]; -0.996 (inactive) in experiment [2]; 1.09 (inactive) in [3]; 0.131 (inactive) in experiment [5]; -0.613 (inactive) in [6]; -0.404 (inactive) in experiment [7]. The figures for the z-score in [8] and in experiment [9] were -0.88 (inactive) and 1.19, respectively. For the same molecule, the composite z-score is -0.247 (inactive) in experiment [4] and -0.0143 in [10].

For the molecule `Cc1ccc(S(=O)(=O)N[C@@H]2COC(=O)[C@H](C)COC(=O)CC=C[C@H]2C)cc1`, the z-score in [1] is 0.285; in experiment [2], 0.773 (inactive); in experiment [3] it was 0.222 (inactive); in [5], -0.601 (inactive); in [6], 1.3 (inactive); in experiment [7], -0.0401 (inactive). Further, the z-score was -1.2 (inactive) in experiment [8] and 0.242 in [9]. For the same molecule, the composite z-score in experiment [4] was 0.576 (inactive); in experiment [10], -0.13.

Turning to `C=CC[C@@H]1C=C[C@H](ON=C[C@@H](OC)[C@H](C)C=CCC(=O)OC)[C@@H](CO)O1`, the z-score was -0.266 in experiment [1]; -0.54 (inactive) in [2]; -0.709 (inactive) in experiment [3]; -0.537 (inactive) in experiment [5]; 1.17 (inactive) in experiment [6]; 0.456 (inactive) in experiment [7]. For the same molecule, the z-score in experiment [8] was 0.732 (inactive); in experiment [9], -0.707. In addition, the composite z-score was 0.217 (inactive) in experiment [4] and 0.32 in experiment [10].

Turning to `COCC1=C2[C@@H](CCc3ccccc3)OB(O)C[C@@H]2n2c(=O)n(-c3ccccc3)c(=O)n2C1`, the z-score was 0.0883 in [1]; -1.24 (inactive) in [2]; -0.177 (inactive) in [3]; 0.248 (inactive) in experiment [5]; -0.352 (inactive) in [6]; 0.969 (inactive) in experiment [7]. The figures for the z-score in experiment [8] and in experiment [9] were 0.545 (inactive) and 0.0549, respectively. The composite z-score in experiment [4] was 0.653 (inactive); in experiment [10], 0.698.

For the molecule `CC(CCN1CCc2nc(-c3ccccc3)c(-c3ccccc3)cc2C1)=NOC(C)CN1CCCCc2nc(C)c(C)cc21` (stereo not given), the z-score in experiment [1] is -0.0429; in experiment [2] it was -2.52 (inactive); in experiment [3], -1.07 (inactive); in [5] it was 0.347 (inactive); in experiment [6], -0.609 (inactive); in experiment [7], 0.789 (inactive). The figures for the z-score in [8] and in experiment [9] were -0.702 (inactive) and -0.747, respectively. In addition, the composite z-score in experiment [4] was 0.187 (inactive); in experiment [10], -0.0651.

Consider `CO[C@H]1O[C@H](CO)[C@@H](OC(=O)Nc2ccc(C#N)cc2)[C@H](OC(=O)c2cc3ccccc3[nH]2)[C@H]1OC(=O)c1cc2ccccc2[nH]1`, for which the z-score in experiment [1] was -0.115; in [2], -1.05 (inactive); in [3], -1.76 (inactive); in [5], 1.63 (inactive); in experiment [6] it was -1.67 (inactive); in [7], 2.96 (inactive). Also, the results for the z-score in experiment [8] and in experiment [9] were 2.93 (inactive) and -1.7, respectively. The composite z-score in [4] was -1.68 (inactive); in experiment [10] it was -0.0448.

For the molecule `CN(C)CCCNC(=O)[C@@H]1c2ccccc2C(=O)N(Cc2cc(F)cc(C(F)(F)F)c2)[C@H]1c1ccc(CO)cc1`, the z-score was 0.0356 in experiment [1]; -0.473 (inactive) in experiment [2]; -0.62 (inactive) in experiment [3]; 0.348 (inactive) in [5]; 0.0333 (inactive) in experiment [6]; -0.0392 (inactive) in [7]. The values for the z-score in [8] and in experiment [9] were -0.578 (inactive) and -0.359, respectively. The composite z-score in experiment [4] was 0.0999 (inactive); in experiment [10], -0.0172.
